Source: the supplement of paper PMC12494721
Structures can show the parent of a compound that is named as a salt.

System: Klebsiella aerogenes DSM 30053
Assay: fold change of Cadaverine concentration vs plate DMSO controls (fold change (ratio)); higher = more amine produced, active = hit call of the paper (significant change in both replicates, either direction)
Conditions: incubation time: 27 h, anaerobic, 37 °C;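 for the amine columns active = adjusted P below 0.05 in both replicates with a change the same way and a mean fold change under 0.8 or over 1.25; inactive = the rest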
Method in brief: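 Extracts of whole anaerobic mGAM cultures were analysed for amines by LC–triple-quadrupole MS with dynamic MRM and external calibration curves, with drift corrected within batch. Four gut strains were grown at 37 °C for 27 h in 80 µL wells with compounds at 20 µM final, sweeteners at 50 µM final. Each value expresses fold change over plate DMSO controls. The average of 2 biological replicates is shown.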

Fold change of Cadaverine concentration, inactive:
CN(C(=O)CN(CCO)CC(=O)N(C)C(C)(C)Cc1ccccc1)C(C)(C)Cc1ccccc1 [Oxethazaine] (20 µM) 0.988
CCCCC(CC)CN1C(=O)[C@@H]2[C@H](C1=O)[C@@H]1C=C[C@H]2C1 (mixture of isomers) (20 µM) 1
CC(=O)OCC1=C(C(=O)O)N2C(=O)[C@@H](NC(=O)Cc3cccs3)[C@H]2SC1 [Cephalothin sodium salt] (20 µM) 1.01
Cc1cc(CC(=O)O)n(C)c1C(=O)c1ccc(Cl)cc1 [Zomepirac sodium salt] (20 µM) 0.984
CC(CNC1CCCCC1)OC(=O)c1ccccc1 (stereo not given) [Hexylcaine hydrochloride] (20 µM) 0.984
CC(C)n1c(/C=C/C(O)CC(O)CC(=O)O)c(-c2ccc(F)cc2)c2ccccc21 (stereo not given) [Fluvastatin sodium salt] (20 µM) 1.03
CCCc1cc(=O)[nH]c(=S)[nH]1 [Propylthiouracil] (20 µM) 0.995
CC(=O)Nc1ccc(OCC(O)CNC(C)C)cc1 (stereo not given) [Practolol] (20 µM) 1.01
C[C@@H]1O[C@@H](O[C@H]2[C@H](Oc3cc(O)c(C(=O)CCc4ccc(O)cc4)c(O)c3)O[C@H](CO)[C@@H](O)[C@@H]2O)[C@H](O)[C@H](O)[C@H]1O [Naringin Dihydrochalcone] (50 µM) 1.01
Nc1cc(-c2ccncc2)c[nH]c1=O [Amrinone] (20 µM) 1.02
